Bioassay records deposited in PubChem BioAssay by National Center for Advancing Translational Sciences (NCATS).
This is a sample that favours compounds with a hit; in the whole collection about 2.4% have one here.
Pol beta inh = qHTS Assay for Inhibitors of DNA Polymerase Beta; P06746; Pol beta primer extension/strand displacement, fluorescence kinetic; Potency, µM (series often up to 114 µM), for the others: top-dose activity change, negative = inhibition, actives largely listed as inhibitors; 340,000 compounds, 1.3% hits; also: % is scaled to controls: 0 for no effect and ±100 for the full control effect
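Preincubation: enzyme (10 nM) with compound, 15 min, RT. Reaction: substrate added to 50 nM final. Reads: 0 and 10 min. Analysis: normalized, Hill fit.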
Pol kappa inh = qHTS for Inhibitors of Polymerase Kappa; DNA polymerase kappa (Homo sapiens), Q9UBT6; purified Pol kappa, fluorescent DNA synthesis assay, 10 min; Potency, µM (titrated, usually from 107 µM), for the others: at the highest dose activity, negative = inhibition, actives largely listed as inhibitors; 400,000 compounds, 0.53% hits; AID 588579, 2011; also: % is scaled to controls: 0 for no effect and ±100 for the full control effect
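Kinetic fluorescence readout at 0 and 10 min followed reaction start with substrate at 50 nM final. Beforehand, enzyme (10 nM Pol kappa) stood 15 min with compound at room temperature; buffer-only wells were negative controls.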
FEN1 inh = qHTS Assay for the Inhibitors of Human Flap endonuclease 1 (FEN1); P39748; Recombinant FEN1 flap cleavage, fluorescence, 15 min; Potency, µM (highest dose often 114 µM), for the others: at the top dose activity change, negative = inhibition, hits mostly inhibitors; 390,000 compounds, 0.35% hits; also: % is scaled to controls: 0 for no effect and ±100 for the full control effect; nearly all actives have a fitted effect of over 65% in size
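Read-out was taken twice, immediately and after 15 min, following addition of 50 nM substrate to 10 nM FEN1 that had sat with test compound for 15 min at room temperature. Curves came from a four-parameter Hill model.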
PGK inhibitor = qHTS Assay to Find Inhibitors of Phosphoglycerate Kinase. Phosphoglycerate kinase, glycosomal (Trypanosoma brucei brucei), P07378. PGK/GAPDH coupled, Kinase-Glo luminescence, 60 min. Potency, µM (highest dose often 57.5 µM), without a hit: at the highest dose activity change, negative = inhibition, usual class: inhibitors. 380,000 compounds, 0.043% hits. AID 602233, 2012; also: % is scaled to controls: 0 for no effect and ±100 for the full control effect; nearly all actives have a fitted effect of over 60% in size
Target sequence (P07378 whole entry, looked up): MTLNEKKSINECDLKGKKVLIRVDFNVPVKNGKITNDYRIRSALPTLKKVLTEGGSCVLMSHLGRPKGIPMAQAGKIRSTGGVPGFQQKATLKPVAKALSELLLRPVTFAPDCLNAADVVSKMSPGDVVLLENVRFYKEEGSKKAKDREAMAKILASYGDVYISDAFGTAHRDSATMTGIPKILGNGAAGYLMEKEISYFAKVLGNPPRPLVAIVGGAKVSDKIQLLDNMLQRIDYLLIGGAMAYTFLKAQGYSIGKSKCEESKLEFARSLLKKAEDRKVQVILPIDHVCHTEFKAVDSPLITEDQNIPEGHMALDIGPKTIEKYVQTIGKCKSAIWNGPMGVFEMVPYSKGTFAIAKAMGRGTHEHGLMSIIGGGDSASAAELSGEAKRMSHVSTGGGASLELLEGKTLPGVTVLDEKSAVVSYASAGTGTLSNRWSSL
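Luminescent ATP detection (Kinase-Glo Plus) follows a 60-minute room-temperature incubation, with wells lacking PGK as controls. Buffer: 100 mM TEA (pH 7.6), 5 mM MgCl2, 0.01% Tween-20. Coupling enzyme GAPDH (100 nM final) supplies unstable 1,3-BPG in-well.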
POLI inh = qHTS for Inhibitors of Polymerase Iota; DNA polymerase iota (Homo sapiens), Q9UNA4; 390,000 compounds, 1% hits; Potency, µM (doses to about 115 µM), for the others: top-dose activity, negative = inhibition, usual class: inhibitors; Pol iota fluorescent replication assay, 10 min
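Pol iota at 10 nM preincubated 15 min with compounds at room temperature; reaction started with fluorescent substrate, 50 nM final. Fluorescence read kinetically at 0 and 10 min; buffer-only wells as negative control.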
POLH inh = qHTS for Inhibitors of Polymerase Eta; DNA polymerase eta (Homo sapiens), Q9Y253; recombinant Pol eta, fluorescent DNA replication assay; Potency, µM (doses to about 114 µM), for inactives: at the top dose activity change, negative = inhibition, hits mostly inhibitors; 390,000 compounds, 1.2% hits; AID 588591, 2011; also: % is scaled to controls: 0 for no effect and ±100 for the full control effect
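Pol eta (10 nM) was preincubated with compounds for 15 min at room temperature, after which fluorescent replication substrate (50 nM final) was added to start the reaction. Fluorescence was read kinetically at 0 and 10 min.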
An asterisk follows results filed as active; i = inactive; ? = inconclusive; . = no result given; [ ] = another dose, or the depositor's remark. Calls follow the shape of the dose curve; as a rule, active = well fitted curve in the direction sought with a large enough effect; inconclusive = small, poorly fitted or top-dose-only effect, or another doubt; inactive = no such curve, though single readings can be large; an effect the other way counts as inactive or inconclusive. Potency is read from the fitted curve at half-maximal effect.

SMILES | Pol beta inh | Pol kappa inh | FEN1 inh | PGK inhibitor | POLI inh | POLH inh
CC(NC(=O)CN1c2cccc3cccc(c23)S1(=O)=O)c1ccccc1 (configuration not stated) | . | . | . | 3.4% | . | -2.7%
CCCSc1cc(N2CCOCC2)nc(-c2ccccc2Cl)n1 | 79.4µM* | -5.8% | 11.1% | -8.0% | -5.5% | -10.1%
CCn1c(SCC(=O)NC(=O)NCc2ccco2)nnc1-c1cccs1 | 50.1µM* | -38.5% | 5.3% | -3.4% | ? | ?
O=S(=O)(Nc1cc(Br)cc2cccnc12)c1ccccc1 | . | -6.8% | -5.5% | . | 25.0% | .
C=CC(=O)Nc1cccc(Nc2nc(N[C@H]3CC[C@H](N(C)C)CC3)nc3c2ncn3C(C)C)c1 | . | -21.6% | 50.1µM* | 6.7% | ? | ?
Cc1ccc(-n2ncc3c(N4CCC(C)CC4)ncnc32)cc1C | 19.0% | -6.7%[60.1 µM] | -5.8% | 3.3% | 23.1% | -15.9%
COc1ccc(/C=C2/SC(=O)N(CCC(=O)Nc3ccc(S(=O)(=O)Nc4nccs4)cc3)C2=O)cc1 | 22.4µM* | -12.0% | ? | -9.7% | ? | 31.6µM*
CCc1ccc(-n2c(SCC(=O)N3Cc4ccccc4CC3C(=O)O)nnc2-c2ccncc2)cc1 (configuration not stated) | 2.9% | -8.0% | -3.1% | -11.8% | 33.4% | 22.4µM*
N#Cc1c(NC(=O)CN2CCCCC2)sc2c1CCC2 | ? | -12.4% | 3.0% | i | ? | 28.2µM*
CC(C)c1ccc(OCC(=O)N(Cc2cccs2)C2CCS(=O)(=O)C2)cc1 (configuration not stated) | -5.1% | -3.6% | 4.5% | 1.7% | 13.9% | -6.9%
CC1(C(=O)O)CCC2(C)CCC3(C)C(=CC(=O)C4C5(C)CCC(O)C(C)(C)C5CCC43C)C2C1 (configuration not stated) | . | 2.1%[19.4 µM] | . | . | . | .
O=C(/C=C/c1ccco1)NC(=S)Nc1ccccc1 | ? | ? | -26.0% | -2.7% | ? | ?
O=C(O)C1Cc2ccccc2CN1S(=O)(=O)c1ccc2ccccc2c1 (configuration not stated) | -25.4% | -22.7% | -9.7% | -0.4% | ? | 5.62µM*
C=CCc1cc(C)ccc1OCC(O)CN1CCN(c2ccccc2)CC1 (configuration not stated) | 4.6% | -9.6% | -6.3% | 1.0% | 2.9% | -22.4%
O=[N+]([O-])c1ccc2c(c1)Cc1cc(F)ccc1-2 | . | 7.0% | 0.9% | -15.1% | -1.7% | -10.9%
CCC1C(=O)C(C)(C)C(=O)OC1c1ccc([N+](=O)[O-])cc1 (configuration not stated) | 89.1µM* | -2.0% | 12.5% | -1.1% | 46.2% | -17.4%
COc1ccc2cc3cc(C(=O)NCc4cccs4)oc3nc2c1 | 22.4µM* | -22.8% | ? | -12.6% | ? | ?
NC(=O)COC(=O)c1c2c(nc3ccccc13)CCCCC2 | 24.8% | 2.0% | -11.8% | 0.5% | 9.6% | -2.2%
CCc1ccccc1NC(=O)Cn1ccn(-c2cc(C)cc(C)c2)c(=O)c1=O | 8.6% | -20.3% | 16.4% | i | ? | -10.2%
Cc1cccc(NC(=O)CSc2nc(-c3cccs3)nc3cc(=O)[nH]n23)c1 | ? | -30.9% | -15.4% | -10.0% | ? | -7.9%
CN(C)S(=O)(=O)c1cccc(NC(=O)COC(=O)c2ccc(Br)o2)c1 | -6.7% | -12.0% | ? | 1.0% | 13.5% | -12.9%
Cc1ccn2c(=O)cc(COc3cccc(NC(=O)Nc4cccc(Cl)c4C)c3)nc2c1 | -6.7% | -4.2%[60.1 µM] | -6.9% | -10.3% | 2.4% | -11.8%
CC(=O)c1c(C)[nH]c(C(=O)COc2ccc3ccc(=O)oc3c2)c1C | . | -34.1% | -20.8% | ? | ? | 35.5µM*
COc1cc([C@@H]2OC[C@@H]3[C@H]2CO[C@@H]3c2ccc3c(c2)OCO3)ccc1O | . | -5.0% | -17.1% | 0.3% | -1.1% | -9.5%
Cc1ccc(NC(=O)CSc2nnc3[nH]c(=O)cc(-c4ccccc4)n23)cc1Cl | 39.8µM* | -3.4%[60.1 µM] | -14.4% | -3.4% | 0.4% | -7.2%
